# Tests used:
# Conditions in all cases: concentration: 1 μM,replicates: in singlicate; n = 1
# TNNI3K = test system: TNNI3K
# TRKA = test system: T1, TRKA
# T1 construct: gene NTRK1
# TRKB = test system: TRKB
# TRKC = test system: T2, TRKC
# T2 construct: gene NTRK3
# TRPM6 = test system: TRPM6
# TSSK1B = test system: TSSK1B
# TSSK3 = test system: TSSK3
# TTK = test system: TTK
# TXK = test system: TXK
# [1] = test system: TYK2(JH1domain-catalytic)
# [2] = test system: TYK2(JH2domain-pseudokinase)
# TYRO3 = test system: TYRO3
# ULK1 = test system: ULK1
# ULK2 = test system: ULK2
# ULK3 = test system: ULK3
# VEGFR2 = test system: T3, VEGFR2
# T3 construct: gene KDR
# VPS34 = test system: T4, VPS34
# T4 construct: gene PIK3C3
# VRK2 = test system: VRK2
# WEE1 = test system: WEE1
# WEE2 = test system: WEE2
# 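Further: KINOMEscan kinase panel screen.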
Compound,%Inh (TNNI3K) [%],%Inh (TRKA) [%],%Inh (TRKB) [%],%Inh (TRKC) [%],%Inh (TRPM6) [%],%Inh (TSSK1B) [%],%Inh (TSSK3) [%],%Inh (TTK) [%],%Inh (TXK) [%],%Inh [1] [%],%Inh [2] [%],%Inh (TYRO3) [%],%Inh (ULK1) [%],%Inh (ULK2) [%],%Inh (ULK3) [%],%Inh (VEGFR2) [%],%Inh (VPS34) [%],%Inh (VRK2) [%],%Inh (WEE1) [%],%Inh (WEE2) [%]
COc1cc(Nc2nccc(N3CCC(NC(=O)c4cccc(C#N)c4)C3)n2)cc(OC)c1OC (centres unmarked) [GSK1379751],14,60,53,64,0,10,7,0,9,72,55,0,12,0,96.7,0,0,0,0,0
C[C@@H](Oc1cc(-n2cnc3cc(-c4cnn(C)c4)ccc32)sc1C(N)=O)c1ccccc1Cl [GSK580432],24,100,73,50,0,14,16,25,44,45,0,11,14,10,11,61,74,0,26,5
CCNCC(Cc1ccccc1)NC(=O)c1cc(Br)c(-c2ccnc3[nH]ccc23)s1.Cl.Cl (centres unmarked) [GSK1383280],11,90,77,50,8,60,13,67,0,46,10,0,0,0,8,36,0,0,0,7
CCn1c(-c2nonc2N)nc2cncc(CNC3CCNCC3)c21.Cl [SB-747651],4,0,43,24,21,55,6,0,16,31,47,0,17,0,6,0,0,9,8,7
CN(c1cccc(CNc2nc(Nc3ccc4c(c3)CC(=O)N4)ncc2C(F)(F)F)c1)S(C)(=O)=O,0,98.3,93.5,79,0,0,15,97.5,0,58,0,0,72,45,40,37,0,12,0,0
COC(=O)c1cccc(NC(=O)NC2CCN(c3ccnc(Nc4cc(OC)c(OC)c(OC)c4)n3)C2)c1 (centres unmarked) [GSK1379767],0,97.1,81,95.6,0,9,13,0,0,40,18,0,0,0,58,15,0,25,8,0
Cn1ccc2ncnc(Oc3ccc(NC(=O)Nc4cc(C(C)(C)C)on4)c(Cl)c3)c21,90.7,96.1,96.4,99.1,0,0,3,2,0,7,26,28,8,11,16,97.5,16,19,0,23
NC(=O)c1ccc(-c2cc3ncnc(SCC(=O)O)c3s2)cc1,0,54,35,0,0,0,0,13,0,2,42,0,0,0,11,0,0,0,0,0
CCn1c(-c2nonc2N)nc2cncc(Br)c21 [SB-738004],0,56,20,44,0,0,25,0,0,58,18,0,14,13,3,37,36,35,13,0
O=c1[nH]cc(-c2ccc(O)cc2)c2sc(-c3ccncc3)cc12 [GSK1033723],18,46,0,14,2,0,9,11,5,0,16,8,8,2,6,0,0,0,3,0
Cl.Nc1n[nH]c2cc(-c3ccccn3)ccc12 [GSK2189892],0,23,0,0,0,0,8,14,0,0,0,0,50,47,0,0,10,0,4,0
c1ccc(Oc2ccc(Nc3ccnc4ccc(-c5ccccn5)cc34)cc2)cc1 [GW407034],0,0,15,9,27,27,19,1,27,7,15,0,49,0,5,0,0,0,15,0
CN1CCN(CCNc2nc3cc(Oc4ccc(NC(=O)Nc5cc(C(F)(F)F)ccc5F)cc4)ccc3[nH]2)CC1.Cl.Cl [GW768504],0,0,0,0,0,8,0,41,0,0,0,0,0,0,0,58,17,0,8,2
COc1ccc(Nc2nccc(N3CCC(NC(=O)c4cccc(C#N)c4)C3)n2)cc1 (centres unmarked) [GSK1379730],0,40,14,43,0,0,12,0,41,44,18,0,0,0,10,0,46,0,0,6
Cn1ccc2ncnc(Oc3ccc(NC(=O)Nc4cccc(C(F)(F)F)c4)c(F)c3)c21,82,100,88,96.4,0,0,0,18,0,0,0,3,0,0,0,99.1,0,0,43,0
CC(C(=O)NC1CCN(c2ccnc(Nc3ccc(F)cc3)n2)C1)c1ccc(Cl)cc1 (centres unmarked) [GSK1379713],0,33,11,0,0,0,5,11,0,9,0,0,7,0,2,3,4,0,6,13
COc1cccc(OC)c1C(=O)Nc1cccc(-c2nn3ccccc3c2-c2ccnc(Nc3cccc(F)c3)n2)c1 [GSK361065],8,0,0,0,4,20,0,5,6,0,0,79,0,13,0,18,0,0,9,12
O=C(Nc1n[nH]c2cc(-c3ccco3)ccc12)C1CC1 [SB-737447],0,57,19,32,0,0,0,18,0,21,0,0,11,0,20,6,16,0,0,2
CCOC(=O)N1CCC(n2cnc(-c3ccc(F)cc3)c2-c2ccnc(N)n2)CC1 [SB-219952],0,42,34,24,4,0,12,0,16,48,67,20,4,26,8,3,35,27,0,0

# Source: paper PMC5540273 (PLoS ONE, 2017)
